Assay outcomes (PubChem BioAssay)
CF NFkB inh: inhibitors of PAF-induced NF-kB signaling, primary screen, cell-based, GFP fluorescence, uHTS. KKLEB NF-kB-GFP reporter, GFP fluorescence overnight. inhibition, % at 5 µM. 0.86% of 360,000 active;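 active = at least 50% inhibition at 5 µM, scaled per plate between neutral and stimulator controls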;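 also: PAF is a Pseudomonas aeruginosa culture filtrate used as stimulus; plate controls were PAF-stimulated DMSO wells for no effect and unstimulated DMSO wells for full effect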
Shn3 3UTR inh: reduction of Shn3 3'UTR firefly luciferase signal, primary screen, Schnurri-3 inhibitor project, cell-based, Clone20 osteoblasts, set 2 | Clone20 osteoblast Shn3 3'UTR firefly luciferase, 24 h | 0.52% of 360,000 active | inhibition, % at 12.5 µM;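 active = mean inhibition of at least 75% with every replicate also reaching 75%; inconclusive = mean inhibition at least 75% but some replicate below; inactive = mean inhibition below 75%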;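 also: 0% = median of neutral control wells and 100% = pilot-screen positive control compound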
MITF TRPM1 inh: inhibitors of MITF-dependent TRPM1 promoter reporter, primary screen, cell-based, SK-MEL-5, single point, luciferase; SK-MEL-5 TRPM1 promoter luciferase, 24 h; inhibition, % at 12.5 µM; 0.83% of 330,000 active; AID 488899, 2010;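 active = mean inhibition across replicates of 60% or more, whatever share of single replicates reaches that level; inconclusive = some that reach 60%, reason not given; inactive = mean inhibition across replicates below 60%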
KKLEB tox: cytotoxicity in KKLEB CF airway cells, primary screen, cytotoxicity control for CF NF-kB inhibitor project, cell-based, uHTS, fluorescence assay plates. KKLEB CF airway cells viability, ATPlite luminescence, overnight; hits give low values; cells stimulated with P. aeruginosa culture filtrate. activity change (cytotoxicity), % at 5 µM. 0.36% of 360,000 active. AID 602141, 2011;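 active = corrected activity change at or below -50% at 5 µM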
Peg3 prom inh: Peg3 promoter-driven luciferase inhibitors, primary screen, cell-based, HeLa, luciferase luminescence; HeLa PEG-Prom luciferase reporter, overnight; inhibition, % at 20 µM; 1.7% of 360,000 active; AID 588405, 2011;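 active = inhibition of at least 50% at 20 µM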
HIF-2a block: HIF-2a reporter inhibitors, primary screen, luminescence, 786-0 RCC cells. 786-0 RCC cells HIF-2a reporter, luciferase luminescence, overnight. 0.72% of 360,000 active. inhibition, % at 18.8 µM;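 active = inhibition of the luminescence signal of 40% or more relative to plate controls, in a single-dose primary screen at 18.75 µM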
* marks the source's active call; other numbers are inactive results; ? = inconclusive; · = no result shown. Only some compounds are listed: those with a hit (about 2.8% of all), similar ones and a draw of the others.

SMILES | CF NFkB inh | Shn3 3UTR inh | MITF TRPM1 inh | KKLEB tox | Peg3 prom inh | HIF-2a block
COC(=O)c1cc(C)nc2c1c(C)nn2-c1ccccc1 | 11 | -15 | -1 | -1 | -42 | -56
COc1cc(/C=C(/C#N)c2ccc(F)cc2)ccc1Oc1ccc([N+](=O)[O-])cn1 | -47 | 49 | 12 | 15 | 5 | -17
Cc1ccc(C)c(C(=O)CN2C(=O)c3ccccc3S2(=O)=O)c1 | 9 | 12 | 16 | 0 | 1 | -53
COc1cc(SC)ccc1C(=O)Nc1ccc(Br)cn1 | -10 | 75 | 57 | -85* | 55* | 38
CC(C)CCCCCCNC(=S)Nc1ccc(S(=O)(=O)N2CCOCC2)cc1 | 52* | 68 | 1 | -26 | 62* | 9
Cc1c(C(=O)OCC2CCCO2)[nH]c2c1C(=O)CC(c1ccco1)C2 (stereo not drawn) | 5 | 7 | 20 | 1 | -4 | -20
CC(=O)c1ccc(NC(=O)C(C)OC(=O)/C=C/c2ccco2)cc1 (stereo not drawn) | -6 | 88* | 8 | -1 | -33 | 10
CCOc1ccc(S(=O)(=O)NCc2ccncc2)cc1 | 1 | 90* | 9 | -7 | 4 | 11
COc1ccccc1CN1CC(C(=O)NCc2cccnc2)CC1=O (stereo not drawn) | -6 | -32 | 5 | 20 | -11 | 9
COCCn1c(SCC(=O)NC(C)c2ccc(F)cc2)nc2ccccc21 (stereo not drawn) | 21 | 13 | 12 | -7 | -15 | 13
Cc1noc(C)c1S(=O)(=O)N(C)C[C@H]1Oc2ccc(NC(=O)CCC(F)(F)F)cc2C(=O)N([C@H](C)CO)C[C@@H]1C | 9 | -10 | -1 | -9 | -4 | 2
Cc1ccc2oc(C(=O)NCc3ncc(C)[nH]3)c(C)c2c1 | 9 | -1 | 24 | -11 | 16 | -32
O=C(CSc1nc2ccccc2c(=O)n1CCCN1CCOCC1)NC12CC3CC(CC(C3)C1)C2 | -5 | -7 | 14 | -8 | 8 | 0
COc1cc(-c2noc(C)c2/C=C/c2ccc(N)cc2)cc(OC)c1OC | 40 | 3 | 63* | -39 | -51 | 31
CCN1/C(=C/c2ccc3cc(C)ccc3[n+]2CC)Sc2ccccc21 | -312 | 84 | 101* | -3 | 104* | 75*
CSCc1ccc(C(=O)NCC(c2cccs2)N2CCOCC2)cc1 (stereo not drawn) | 18 | -11 | 3 | -36 | -4 | -14
CCOc1ccc(NC2=CC(=O)C(=O)c3ccccc32)cc1 | 80* | 12 | 102* | -13 | -54 | -106
Cc1noc(C)c1NC(=O)N(C)C[C@H]1Oc2ccc(NC(=O)Nc3ccc4c(c3)OCO4)cc2C(=O)N([C@H](C)CO)C[C@@H]1C | 8 | -15 | 4 | 4 | -6 | 2
Cc1sc2nc(CN(C(=O)NC3CCCCC3)C3CCCCC3)[nH]c(=O)c2c1C | -11 | 22 | 20 | -5 | 50* | 13
BrC(=C\c1ccccc1)/C=N/Nc1ccc2nncn2n1 | -5 | -36 | 1 | 3 | -44 | -96
CCCS(=O)(=O)NC(=O)C1(C)CCN(C(=O)c2ccccc2OC(C)=O)C1 (stereo not drawn) | 10 | -6 | · | -21 | 4 | 12
COc1ccc(S(=O)(=O)N2CCOCC2)cc1NC(=O)c1ccc(S(=O)(=O)N(C)c2ccccc2OC)cc1 | 7 | -3 | 3 | 3 | 38 | 18
O=C1/C(=C/c2ccc(N3CCOCC3)o2)SC(=Nc2ccccc2)N1CCc1c[nH]c2ccccc12 | -21 | 97* | 55 | -51* | 102* | 93*
Cc1cccc(C)c1NC(=O)CN1C(=O)NC(C)(C2CC2)C1=O (stereo not drawn) | -16 | -10 | -5 | 8 | -1 | 0
CCCOC(=O)c1ccc(OCC(O)Cn2c(C)nc3ccccc32)cc1 (stereo not drawn) | 6 | 89* | 33 | 5 | -14 | 17
SMILES | CF NFkB inh | Shn3 3UTR inh | MITF TRPM1 inh | KKLEB tox | Peg3 prom inh | HIF-2a block
CN(C)CCCN(C(=O)c1ccc(Br)s1)c1nc2cc3c(cc2s1)OCO3 | 1 | 3 | 54 | -6 | 59* | 0
COc1cc(C2C3=C(COC3=O)Oc3cc4c(cc32)OCO4)ccc1O (stereo not drawn) | 15 | 9 | 7 | 3 | 3 | 13
CCC(=O)Nc1nc(C)c(-c2csc(Nc3ccc(C(=O)O)cc3)n2)s1 | -1 | -22 | 7 | 4 | -3 | 11
COc1ccc(N=N/C(=C\O)C(=O)c2cccs2)cc1 | 76* | 0 | 7 | -50 | 1 | -76
O=C(Nc1nc2c(Cl)cccc2s1)c1ccc([N+](=O)[O-])o1 | -25 | 6 | 5 | 1 | -12 | -154
COCCCNC(=O)CN(c1ccc(F)cc1)S(=O)(=O)c1ccc2c(c1)OCCO2 | -6 | -4 | 0 | -4 | 8 | 4
CCCC(=O)N1CCC1(C)C(=O)Nc1ncc(C(=O)OC)s1 (stereo not drawn) | -19 | 0 | · | 5 | 12 | 5
COc1cccc(CN(C)CCCn2cnc(C(=O)Nc3ccc(C)c(C)c3)n2)c1 | -8 | -1 | -7 | -3 | -7 | -8
CCOc1cc(/C=N\NC(=O)Cc2ccccc2)ccc1OCC(=O)Nc1ccc(C)c(C)c1 | 5 | 53 | 64* | -12 | 11 | 18
COc1ccc(C(=O)CC(C(=O)O)c2ccc(OC)c(OC)c2)cc1OC (stereo not drawn) | 4 | 3 | · | 5 | 16 | 14
O=C(NC(CO)(CO)CO)c1coc(=O)c(Br)c1 | 20 | 1 | -11 | 3 | 3 | -13
CCCNc1nc2c(c(=O)n(C)c(=O)n2C)n1CCc1ccccc1 | 17 | 57 | 2 | -19 | 20 | 5
O=C(O)COc1ccccc1/C=N/Nc1ccc(S(=O)(=O)N2CCOCC2)cc1[N+](=O)[O-] | -8 | 0 | 3 | 8 | 68* | 18
O=C(N/N=C/c1ccc(Cl)c([N+](=O)[O-])c1)c1cc(-c2ccccc2)nc2ccccc12 | 12 | 3 | 1 | -27 | 108* | -319
CCN1CCN(CCNC(=O)c2ccc3nc(-c4cccc(C)c4)c(-c4cccc(C)c4)nc3c2)CC1 | 12 | 5 | 87* | 4 | 91* | 2
CC(=O)Nc1cccc(OCC(O)Cn2c(C)nc3ccccc32)c1 (stereo not drawn) | -2 | 4 | 3 | -7 | 11 | 17
COc1ccc(C2/C=C\CN(C(=O)C3CC3)[C@H](Cc3ccccc3)C(=O)N2Cc2ccc(F)cc2)cc1 (stereo partly drawn) | 0 | 10 | 2 | -4 | 21 | 12
Cc1cc(OCC(=O)Nc2ccc3oc(-c4ccncc4)nc3c2)ccc1Cl | -1 | 10 | 6 | 11 | 53* | 8
Cc1ccc(S(=O)(=O)N(C)C)cc1NC(=O)COC(=O)c1ccc2c(c1)OCCO2 | 3 | -2 | 11 | -8 | 4 | 14
